NTR1 ag: agonists of human neurotensin receptor NTR1; P30989; NTR1-U2OS beta-arrestin-GFP spot imaging, agonist mode; activation, % at 20 µM; 330,000 compounds, 0.17% hits;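 active means activation at or above 40% of the spot to cytoplasm intensity ratio, with at least 20 cells analyzed; inconclusive means wells under 20 cells, flagged as cytotoxic or low count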;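 further: 0% = DMSO without peptide and 100% = 100 nM NTR1 peptide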
m5-HT2A agonist: activates the mouse 5-HT2A serotonin receptor; CHO-K1 mHTR2A beta-arrestin complementation, luminescence; percent of 30 µM serotonin response; activation, % at 7.6 µM; 360,000 compounds, 0.66% hits;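 active means activation above a run cutoff, the mean activation of all tested compounds plus 3 SD, cut at about 14% in these data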;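 further: 0% = plate median of compound wells and 100% = 30 µM serotonin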
B2AR ag: agonists of human beta-2 adrenergic receptor inducing internalization | response, % (concentration not given with the values) | P07550 | 340,000 compounds, 0.43% hits | Am2.2-beta2AR cells, FAP receptor internalization, flow cytometry;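 active means response above a set limit, near 3 SD of response in nonfluorescent compounds, cut at about 42% in these data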
Exocytosis inh: blocks lytic granule exocytosis. TALL-104 LAMP-1 surface exposure, flow cytometry; cells stimulated with thapsigargin and PMA. inhibition, % at 10 µM. 360,000 compounds, 0.66% hits;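 active means inhibition above about 55%, limit read from the data; inconclusive means no clear call, values can overlap the other calls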
ABHD5 PLIN5 PPI: inhibitors of human ABHD5-perilipin-5 interaction; AID 602281; Q00G26+Q8WTS1; inhibition, % at 4 µM; 360,000 compounds, 0.78% hits; Split G. princeps luciferase complementation, luminescence, 4 h;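 active means inhibition above the mean inhibition across every tested compound plus 3 SD, cut at about 22% in these data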;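 further: 0% = DMSO only wells and the 100% control is not disclosed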
Active calls of the source: *; i = inactive; ? = inconclusive; . = no result shown. Only some compounds are listed: those with a hit (about 2.3% of all), similar ones and a draw of the others.

SMILES	NTR1 ag	m5-HT2A agonist	B2AR ag	Exocytosis inh	ABHD5 PLIN5 PPI
COc1c(O)ccc(C2NC(=O)NC(C)=C2C(=O)Nc2ccccc2C)c1[N+](=O)[O-] (stereo not drawn)	1	1	2	-5	0
CCN1/C(=C\c2ccc3cc(C)ccc3[n+]2CC)Sc2cc(C)c(C)cc21	.	1	i	73*	4
Cc1cc(C)n(C(=O)c2cccc([N+](=O)[O-])c2)n1	0	0	-5	-10	-1
CCc1ccc(NC(=O)C2CCCN(S(=O)(=O)c3cnc[nH]3)C2)cc1 (stereo not drawn)	2	3	1	-9	-4
CC(C)(C)c1nn(-c2ccccc2)c2[nH]c(=O)c(C=O)cc12	3	-4	55*	62*	5
O=C(NCCc1ccccc1)c1ccc2nc(-c3ccco3)c(-c3ccco3)nc2c1	2	0	13	-1	29*
O=C1/C(=C/c2ccc(C(=O)O)cc2)CCC/C1=C\c1ccc(C(=O)O)cc1	-1	5	-4	2	15
COc1ccc2cc(-c3[nH]ncc3CN3C[C@@H]4CCC[C@H]3C4)ccc2c1	-1	-2	-7	15	23*
CCCN(Cc1ccccc1)C(=S)Nc1ccc(F)cc1	1	-2	0	0	-2
COc1cccc(OC)c1C(=O)NC(=S)Nc1cccc(NC(=O)c2ccco2)c1	3	-4	-5	2	5
CN(C)c1nc(C=C(C#N)C#N)c(Cl)n1-c1ccc(F)cc1	.	0	52*	12	2
O=Nc1c(-c2c(O)[nH]c3cc(Br)ccc23)[nH]c2ccccc12	12	-5	43*	27	3
CC1(C)CC[C@]2(C(=O)n3ccnc3)CC[C@]3(C)[C@H](C(=O)C=C4[C@@]5(C)C=C(C#N)C(=O)C(C)(C)[C@@H]5CC[C@]43C)[C@@H]2C1	.	3	59*	25	3
Cc1ccccc1-c1nc(-c2ccc(NC(=O)c3cccs3)cc2)no1	8	7	0	0	0
O=C(c1cc(-c2ccco2)nn1-c1cccc(Cl)c1)N1CCCCC1	4	1	4	45	48*
CC1=C/C(=N\OS(=O)(=O)c2ccccc2)C(C)=CC1=O	28	5	20	99*	7
C=C(C(=O)c1ccccc1)C(C)C(=C)C(=O)c1ccccc1	.	0	10	8	22*
O=C(OCC(=O)c1ccc[nH]1)c1ccccc1	-2	3	-8	-3	4
Cc1ccc(C)c(N(C(=O)c2ccco2)C(C(=O)NC2CCCC2)c2ccco2)c1 (stereo not drawn)	0	-7	7	10	-1
CC(=O)OCCNc1cc(SC(C)C)c2nonc2c1[N+](=O)[O-]	2	3	-8	-4	-9
Cc1cc(=O)oc2cc(OCc3ccccc3)ccc12	4	-2	-3	25	4
CCN(CC)c1ccc(/C=C/C(=O)c2cccnc2)cc1	-1	1	14	19	12
CCOC(=O)CSC1=NC(=O)/C(=C/c2ccc(OC)cc2)S1	8	4	69*	4	-17
Cc1nn(-c2ccccc2)c(Cl)c1/C=N/NC(=O)c1cccnc1	-1	2	50*	-1	0
CCOc1ccc(N=C2NC(=O)/C(=C/C(=O)OC)S2)cc1	0	0	14	-2	23*
SMILES	NTR1 ag	m5-HT2A agonist	B2AR ag	Exocytosis inh	ABHD5 PLIN5 PPI
CN(C)c1ccc(NC(=O)C[n+]2ccccc2)cc1	-1	-4	3	56*	1
CCOc1ccc(C2NC(=O)C(C#N)=C(S)N2c2cccc(C)c2)cc1OC (stereo not drawn)	4	0	0	69*	-2
Cc1ccc(C(=O)NC2CCN(S(=O)(=O)c3ccccc3)CC2)cc1	0	-1	4	-2	-2
Cc1cc(NC(=O)C(C)SCC(=O)N(C)CC(=O)Nc2ccc(F)cc2)no1 (stereo not drawn)	0	-6	-7	-4	23*
O=C(CN1CCN(C(=O)CNC(=O)c2ccc(N3CCCC3=O)cc2)CC1)Nc1cccc(F)c1	.	7	.	2	7
CC(=O)OC[C@H]1O[C@@H](O/N=C/[C@@H](C)[C@H](OCc2ccccc2)C(C)C)[C@H](OC(C)=O)[C@@H](OC(C)=O)[C@@H]1OC(C)=O	1	.	.	.	.
O=C(Oc1ccc2ccccc2c1Br)N1CCCCCC1	4	1	62*	-4	-1
COC(=O)C1OC(OC2CC[C@]3(C)C(CC[C@@]4(C)[C@@H]3CC=C3[C@@H]5CC(C)(C)CC[C@]5(C(=O)OC5OC(CO)C(O)C(O)C5O)CC[C@]34C)C2(C)C)C(O)C(O)C1O[C@H]1OCC(O)C(O)C1O (stereo partly drawn)	2	0	-13	-6	33*
CC(C)Oc1ccc(/C=C/C(=O)NCC2COc3ccccc3O2)cc1 (stereo not drawn)	0	3	58*	7	-10
Cn1cc(CNCc2cn(C)nc2-c2ccc(C3CCCCC3)cc2)cn1	0	1	28	6	22*
CN(C(=O)c1ccc(NC(=O)Cc2cccc(NC(=O)C3CCCN(C(=O)C4CC4)C3)c2)cc1)C1CC1 (stereo not drawn)	.	-3	0	6	-1
CC(C)(C)NC(=O)CN(C(=O)CCC(=O)Nc1nccs1)c1ccc(F)cc1	-1	0	-6	-2	4
Oc1c(N=Nc2ccccn2)ccc2ccccc12	1	-12	15	102*	17
CC(C)C[C@@]12C(=O)N(c3cccc(F)c3)C(=O)N1[C@H](c1ccc(Br)cc1)[C@@H]1C(=O)N(C(C)(C)C)C(=O)[C@@H]12	2	-11	-2	77*	-8
CC(NC(=O)C1CCN(S(=O)(=O)c2cccc3cccnc23)CC1)c1ccccc1 (stereo not drawn)	0	1	-7	-3	1
COc1ccc([C@H]2CC(=O)C=C(c3cccc(OC)c3)C2)cc1	12	-1	-9	30	0
N#Cc1ccc(CSc2nnc(-c3c[nH]c4ccccc34)n2-c2ccccc2)cc1	3	0	2	96*	16
O=C(CN(CC1CCCO1)C(=O)CNS(=O)(=O)c1ccc(F)cc1)NC1CCCCC1 (stereo not drawn)	0	5	-1	?	1
O=C(O)c1ccccc1NN=Cc1ccccc1	.	6	-7	60*	-10
O=C(NCCO)c1ccc2nc(-c3ccco3)c(-c3ccco3)nc2c1	-3	8	-6	-2	7
COc1ccc(NC(=O)C(c2ccc(C(F)(F)F)cc2)n2c(=O)c(-c3cc4ccccc4[nH]3)nc3ccccc32)cc1 (stereo not drawn)	.	10	.	11	-10
CN(C)c1nc(=NCc2cccs2)ss1	.	-20	-11	65*	78*
Cc1cccc(N2CCN(C(=O)CCC(=O)N3CC(C)Oc4ccccc43)CC2)c1C (stereo not drawn)	2	-7	24	3	-5
COC(=O)c1ccc(NC(=O)C2CCCN(S(=O)(=O)c3cnc[nH]3)C2)cc1 (stereo not drawn)	3	17*	0	1	-1

Screening results (PubChem)
